DNA FID counter: compounds displacing fluorescent DNA intercalator, primary screen, artefact control for HCV NS3 helicase inhibitor project, biochemical, FID fluorescence. inhibition, % at 7.9 µM. AID 1845, 2009. DNA fluorescent intercalator displacement. 290,000 tested, 0.17% active; in the data active = inhibition above about 37%;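 note: 0% = vehicle and 100% = reference compound; higher means more ethidium bromide displaced from hairpin DNA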
RAD52 inh: RAD52 DNA annealing inhibitors, primary screen, biochemical, FRET, single point, set 2 | recombinant RAD52 DNA annealing, FRET fluorescence | inhibition, % at 18.7 µM | 360,000 tested, 0.46% active | AID 651710, 2012;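 active = every replicate showing at least 50% inhibition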
Target sequence (P43351 whole entry, looked up): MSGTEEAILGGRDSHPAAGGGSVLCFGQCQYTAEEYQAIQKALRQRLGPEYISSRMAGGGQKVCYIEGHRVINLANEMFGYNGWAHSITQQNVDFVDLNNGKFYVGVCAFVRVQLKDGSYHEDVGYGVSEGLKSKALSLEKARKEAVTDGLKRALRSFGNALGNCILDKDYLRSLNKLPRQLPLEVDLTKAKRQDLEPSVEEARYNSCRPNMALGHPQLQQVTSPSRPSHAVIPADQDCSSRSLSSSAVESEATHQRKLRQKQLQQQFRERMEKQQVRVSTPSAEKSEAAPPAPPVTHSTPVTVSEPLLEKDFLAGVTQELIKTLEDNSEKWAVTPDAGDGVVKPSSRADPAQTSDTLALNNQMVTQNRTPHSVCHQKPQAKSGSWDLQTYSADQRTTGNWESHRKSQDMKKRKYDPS
RAD54 inh: inhibitors of human RAD54 branch migration, primary screen, biochemical, fluorescence, single point; DNA repair and recombination protein RAD54-like (Homo sapiens), Q92698; RAD54 Holliday junction branch migration, FAM/BHQ fluorescence; inhibition, % at 10.4 µM; 360,000 tested, 0.14% active;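 active = mean normalized replicate activity at least 40 and at least half of replicates scoring 40 or more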;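 note: 0% = median of neutral control wells and 100% = median of positive control wells; inhibitors cause a drop in the FAM fluorescence signal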
UBC13 inh: UBC13 polyubiquitin chain formation inhibitors, primary screen, biochemical, TR-FRET, uHTS. Ubiquitin-conjugating enzyme E2 N (Homo sapiens), P61088. inhibition, % at 20 µM. 330,000 tested, 0.47% active. AID 485273, 2010; in the data active = inhibition above about 45%, passing the limit was not always enough
PREPL inh: PREPL enzyme inhibitors, primary screen, biochemical, fluorescence polarization | inhibition, % at 5.96 µM | 320,000 tested, 0.68% active | recombinant PREPL, fluorescence polarization activity-based probe | Prolyl endopeptidase-like (Homo sapiens), Q4J6C6; in the data active = inhibition above about 43%;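 note: 0% = enzyme with DMSO and 100% = wells lacking enzyme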
MIN6 prolif-1: inducers of MIN6 beta-cell proliferation, primary screen, ATP luminescence, uHTS; proliferation, % at 10 µM; AID 2380, 2010; MIN6 cells proliferation, ATPlite luminescence, 48 h; cells starved in 0.2% serum; 100% = growth in 10% serum; 330,000 tested, 0.29% active;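 active = compounds whose signal lies at least 3.5 SD above the mean of all wells on their plate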;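 note: 0% = DMSO-treated cells in low-serum medium and 100% = 10% serum control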
MIN6 prolif-2: inducers of beta-cell proliferation in MIN6, confirmation, MIN6 cells, mouse; 920 tested, under 10 active; shares compounds with MIN6 prolif-1; ATPlite luminescence, 48 h; cells kept in 0.2% serum; scaled between 0.2% and 10% serum; proliferation increase, % at 50 µM;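 active = proliferation increase above 40% at any of the four tested concentrations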
Numbers without * were called inactive; . = no result given. This is a sample that favours compounds with a hit; in the whole collection about 1.3% have one here.

SMILES	DNA FID counter	RAD52 inh	RAD54 inh	UBC13 inh	PREPL inh	MIN6 prolif-1	MIN6 prolif-2
Cc1nc(NC(=O)c2ccc(Br)o2)ccc1Br	-4.8	-25.9	-4.3	3.7	.	11.3*	-0.8
CCOC(=O)C(=CNc1ccccc1N1CCOCC1)C(=O)OCC	-37.0	-7.6	-2.9	2.3	11.9	6.0*	3.5
C[C@H](CO)N1C[C@H](C)[C@@H](CN(C)S(=O)(=O)c2ccc(Cl)cc2)OCCCC[C@H](C)Oc2ccc(NS(=O)(=O)c3cccs3)cc2C1=O	.	-2.4	-1.1	.	.	.	.
CN(C)C(=O)c1cccc(-c2ccc([C@H]3[C@@H](CO)N(C(=O)C4CCCC4)[C@H]3C#N)cc2)c1	.	-47.3	.	.	.	.	.
COCCCNc1nc(N)c([N+](=O)[O-])c(Nc2ccccc2OC)n1	-2.3	-16.0	2.4	1.7	-1.6	7.2*	3.3
N#Cc1c2c(c(NCCN3CCOCC3)n3c1nc1ccccc13)CCCC2	-10.0	.	.	-5.0	12.7	7.5*	4.9
Cc1ccc(OCC(=O)N2CC3(C)CC2CC(C)(C)C3)cc1 (stereo not given)	-31.6	.	-9.0	5.0	6.6	6.8*	-5.6
Cc1ccc(CNc2oc(-c3ccco3)nc2C#N)cc1	-11.1	.	-0.8	14.9	3.9	0.0*	-5.8
Cn1c2ccccc2c2c(C(=O)NCCCN3CCCC3=O)cn(C3CCCCC3)c(=O)c21	-16.6	.	-3.2	0.8	16.4	-2.4	.
Cc1cccc(C)c1NC(=O)CSc1nc(C2CC2)nc2ccccc12	-30.9	2.9	-10.5	-8.1	-2.6	0.0*	2.2
Cc1cc(C)nc(NS(=O)(=O)c2ccc(NC(=O)CCN3C(=O)c4ccccc4C3=O)cc2)n1	-15.8	.	6.5	-0.5	-4.3	8.2*	0.0
COc1cc2c(cc1OC)CN(C(=O)c1sccc1C)CC2	-9.7	-11.4	.	1.5	2.2	5.1*	-0.3
CN(C)CC(=O)N[C@H]1CC[C@H](CC(=O)NCc2ccc(Cl)cc2)O[C@@H]1CO	.	1.0	5.1	.	.	.	.
C[C@H]1CN([C@@H](C)CO)C(=O)c2cccc(NS(=O)(=O)c3ccc(F)cc3)c2O[C@@H]1CN(C)S(=O)(=O)c1ccc(F)cc1	.	-7.8	-2.7	.	.	.	.
O=C(C[C@H]1CC[C@H](NS(=O)(=O)c2ccc(F)cc2)[C@H](CO)O1)N1CCC(Cc2ccccc2)CC1	.	6.2	3.7	.	.	.	.
COc1cc(OC)cc(N(C(=O)c2snc(C(N)=O)c2N)C(C(=O)NCC2CCCO2)c2ccc(C)o2)c1 (stereo not given)	-37.9	-21.3	-3.5	4.0	6.8	-2.9	.
N#C/C(=C/c1ccc(N2CCCC2)c([N+](=O)[O-])c1)c1nc2ccccc2[nH]1	1.3	.	-10.6	-119.8	14.5	-3.9	.
C[C@@H]1CCCCO[C@H](CN(C)Cc2ccc3c(c2)OCO3)[C@@H](C)CN([C@H](C)CO)C(=O)c2cc(NS(=O)(=O)c3ccccc3)ccc2O1	.	11.7	-17.9	.	.	.	.
C[C@@H](NC(=O)C[C@@H]1CC[C@@H](NS(=O)(=O)c2cccc(F)c2)[C@@H](CO)O1)c1ccccc1	.	7.8	4.3	.	.	.	.
O=C(NCc1ccco1)C(c1cccs1)N(Cc1ccccc1)C(=O)Cn1nnc2ccccc21 (stereo not given)	-25.1	.	-4.5	-3.2	-15.2	-1.1	.
O=C(Nc1ccc(F)cc1)c1ccccc1NS(=O)(=O)N1CCCC1	-1.2	-26.1	.	6.2	4.5	8.5*	-6.3
CCCN(C)C[C@H]1Oc2cc(-c3ccccc3)ccc2S(=O)(=O)N([C@H](C)CO)C[C@H]1C	.	-12.8	-14.0	.	.	.	.
CCc1ccc(S(=O)(=O)Nc2ccc(Cl)cn2)cc1	-11.3	1.6	0.3	-5.5	.	4.9*	3.8
CC(=O)Nc1ccc(Oc2cnccn2)cc1	8.7	.	1.1	-7.4	25.1	0.0*	2.2
C[C@@H]1CN([C@@H](C)CO)C(=O)c2cc(Br)cnc2O[C@@H]1CN(C)C(=O)C1CCOCC1	.	2.4	-8.9	.	.	.	.

Screens from PubChem BioAssay.
